Measured values from PubChem BioAssay.
Where “and” joins values, the source holds several entries; their conditions need not be identical. Equal values may be shown once. Calls of active or inactive are those of the source.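 Rule for the calls, unless noted: active = mean z-score across replicates of 1.96 or higher in either the MELAS or the Rieske mutant cell line; inactive = the rest.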

System: not listed separately
Assay: inhibitors of Cryptococcus chitosan production, flow cytometry, Cibacron Brilliant Red staining (AID 1347148; call rule not given here;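 note: compound exposure lasted three days at 37 degrees C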)
Details: Cryptococcus neoformans chitosan, stronger effect = lower value; at 10 µM unless noted

Q: With `Cc1coc2c1C(=O)C(=O)c1c-2ccc2c1CCCC2(C)C` as the compound, how does the fold fluorescence read?
A: The fold fluorescence was 3.12 [at 169.9 µM] (inactive).

Q: With `CC[C@@]1(O)C(=O)OCc2c1cc1n(c2=O)Cc2cc3cc(O)ccc3nc2-1` as the compound, how does the fold fluorescence read?
A: Its fold fluorescence is 7.95 [at 137.2 µM] (inactive).

Q: With `CC(C)NC[C@H](O)COc1cccc2ccccc12` as the compound, how does the fold fluorescence read?
A: Its fold fluorescence is 1.64 [at 192.8 µM] (inactive).

System: not listed separately
Assay: phospholipid biosynthesis inhibitors in animal cells, primary screen, cell-based, LOPAC library, screen 4 (AID 1347384; call rule not given here)
Details: phospholipid biosynthesis inhibition screen, at 10 µM

Q: With `CCCCS(=N)(=O)CCC(N)C(=O)O` (stereo not given) as the compound, how does the outcome read?
A: Its outcome is “inactive”.

Q: With `Nc1nc(N)c2nc(CNc3ccc(C(=O)NC(CCC(=O)O)C(=O)O)cc3)cnc2n1` (stereo not given) as the compound, how does the outcome read?
A: The outcome was “inactive”.

Q: With `CC1=C(C(=O)O)N2C(=O)[C@@H](NC(=O)C(N)c3ccccc3)[C@H]2SC1` (stereo not given in full) as the compound, how does the outcome read?
A: The outcome was “inactive”.

Q: With `CC1CC2C3CCC4=CC(=O)C=C[C@]4(C)[C@@]3(F)[C@@H](O)C[C@]2(C)[C@@]1(O)C(=O)CO` (stereo not given in full) as the compound, how does the outcome read?
A: The outcome was “inactive”.

Q: With `CC(C)NC[C@H](O)COc1cccc2ccccc12` as the compound, how does the outcome read?
A: Its outcome is “inactive”.

System: not listed separately
Assay: survival rescue of mitochondrial mutant cells in low glucose, primary screen, MELAS cybrids, Rieske KO mouse fibroblasts, CellTiter-Glo (AID 1508586);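 note: z relative to plate mean and SD of compound and empty wells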
Details: MELAS cybrid survival, CellTiter-Glo 48 h, stronger effect = higher value

Q: For `CC[C@]1(O)CC2CN(CCc3c([nH]c4ccccc34)[C@@](C(=O)OC)(c3cc4c(cc3OC)N(C)[C@H]3[C@@](O)(C(=O)OC)[C@H](OC(C)=O)[C@]5(CC)C=CCN6CC[C@]43[C@@H]65)C2)C1` (stereo not given in full), which z-score is on record?
A: Its z-score is -2.11 (inactive).

Q: Which z-score does the source give for `Cc1coc2c1C(=O)C(=O)c1c-2ccc2c1CCCC2(C)C` here?
A: Its z-score is 0.593 (inactive) and 0.0182 (inactive).

Q: With `OC(c1cc(C(F)(F)F)nc2c(C(F)(F)F)cccc12)C1CCCCN1` (stereo not given) as the compound, how does the z-score read?
A: Its z-score is -2.19 (inactive).

Q: With `N#CC(c1ccc(Cl)cc1)c1c(Cl)cc(-n2ncc(=O)[nH]c2=O)cc1Cl` (stereo not given) as the compound, how does the z-score read?
A: Its z-score is -0.404 (inactive) and -1.37 (inactive) and -0.711 (inactive).

Q: With `CC(C)(CO)[C@@H](O)C(=O)NCCC(=O)O` as the compound, how does the z-score read?
A: The z-score was -0.406 (inactive) and -0.744 (inactive).

Q: With `CN1C(C(=O)Nc2ccccn2)=C(O)c2sc(Cl)cc2S1(=O)=O` as the compound, how does the z-score read?
A: Its z-score is -0.192 (inactive).

Q: With `CC(C)NC[C@H](O)COc1cccc2ccccc12` as the compound, how does the z-score read?
A: Its z-score is -0.245 (inactive).

Q: For `CN[C@@H]1[C@H](O[C@H]2[C@H](O[C@@H]3[C@@H](O)[C@H](O)[C@@H](N=C(N)N)[C@H](O)[C@H]3N=C(N)N)O[C@@H](C)[C@]2(O)C=O)O[C@@H](CO)[C@H](O)[C@H]1O`, which z-score is on record?
A: Its z-score is -0.628 (inactive) and -0.564 (inactive).

Q: For `COc1ccc(C2Sc3ccccc3N(CCN(C)C)C(=O)C2OC(C)=O)cc1` (stereo not given), which z-score is on record?
A: The z-score was -0.332 (inactive).

Q: Which z-score does the source give for `Cc1c(-c2cnccn2)ssc1=S` here?
A: Its z-score is 0.683 (inactive).

Same assay, conditions: Rieske KO mouse fibroblast survival, CellTiter-Glo 72 h

Q: Which z-score does the source give for `CC[C@]1(O)CC2CN(CCc3c([nH]c4ccccc34)[C@@](C(=O)OC)(c3cc4c(cc3OC)N(C)[C@H]3[C@@](O)(C(=O)OC)[C@H](OC(C)=O)[C@]5(CC)C=CCN6CC[C@]43[C@@H]65)C2)C1` (stereo not given in full) here?
A: The z-score was 1.21.

Q: For `Cc1coc2c1C(=O)C(=O)c1c-2ccc2c1CCCC2(C)C`, which z-score is on record?
A: The z-score was 0.381 and 0.81.

Q: Which z-score does the source give for `OC(c1cc(C(F)(F)F)nc2c(C(F)(F)F)cccc12)C1CCCCN1` (stereo not given) here?
A: Its z-score is -3.08.

Q: Which z-score does the source give for `N#CC(c1ccc(Cl)cc1)c1c(Cl)cc(-n2ncc(=O)[nH]c2=O)cc1Cl` (stereo not given) here?
A: The z-score was 0.144 and -0.703 and -0.429.

Q: Which z-score does the source give for `CC(C)(CO)[C@@H](O)C(=O)NCCC(=O)O` here?
A: The z-score was 0.568 and -1.28.

Q: With `CN1C(C(=O)Nc2ccccn2)=C(O)c2sc(Cl)cc2S1(=O)=O` as the compound, how does the z-score read?
A: Its z-score is 0.681.

Q: Which z-score does the source give for `CC(C)NC[C@H](O)COc1cccc2ccccc12` here?
A: Its z-score is -0.593.

Q: For `CN[C@@H]1[C@H](O[C@H]2[C@H](O[C@@H]3[C@@H](O)[C@H](O)[C@@H](N=C(N)N)[C@H](O)[C@H]3N=C(N)N)O[C@@H](C)[C@]2(O)C=O)O[C@@H](CO)[C@H](O)[C@H]1O`, which z-score is on record?
A: Its z-score is -0.384 and -1.54.

Q: Which z-score does the source give for `COc1ccc(C2Sc3ccccc3N(CCN(C)C)C(=O)C2OC(C)=O)cc1` (stereo not given) here?
A: The z-score was -0.2.

Q: For `Cc1c(-c2cnccn2)ssc1=S`, which z-score is on record?
A: The z-score was -0.106.

Molecular target: NAD(+) hydrolase SARM1 (Homo sapiens) (UniProt Q6SZW1)
Sequence (Q6SZW1 whole entry, looked up): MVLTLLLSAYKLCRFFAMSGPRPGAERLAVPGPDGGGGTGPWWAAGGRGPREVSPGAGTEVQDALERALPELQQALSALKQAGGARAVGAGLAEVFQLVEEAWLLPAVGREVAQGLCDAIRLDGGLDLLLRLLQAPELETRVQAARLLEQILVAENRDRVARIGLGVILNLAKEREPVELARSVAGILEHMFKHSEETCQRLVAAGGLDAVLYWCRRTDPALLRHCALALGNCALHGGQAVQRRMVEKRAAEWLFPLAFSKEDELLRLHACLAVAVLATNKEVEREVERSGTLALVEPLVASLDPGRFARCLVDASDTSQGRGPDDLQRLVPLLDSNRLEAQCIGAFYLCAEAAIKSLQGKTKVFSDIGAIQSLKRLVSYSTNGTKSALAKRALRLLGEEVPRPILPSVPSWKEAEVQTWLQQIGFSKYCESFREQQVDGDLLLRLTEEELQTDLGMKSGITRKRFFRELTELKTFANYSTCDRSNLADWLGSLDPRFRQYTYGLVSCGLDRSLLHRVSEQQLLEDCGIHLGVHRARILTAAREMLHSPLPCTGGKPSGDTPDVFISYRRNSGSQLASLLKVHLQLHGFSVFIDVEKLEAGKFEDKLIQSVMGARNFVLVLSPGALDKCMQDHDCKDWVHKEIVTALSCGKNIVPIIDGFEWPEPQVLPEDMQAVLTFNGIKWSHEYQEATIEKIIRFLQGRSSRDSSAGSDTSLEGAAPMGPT
Assay: SARM1 TIR NADase inhibitors, cell lysate, NAD-Glo luminescence (AID 1508614;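 active = compound whose remaining NAD level is above about 45 nM, limit read from the data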;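 note: higher remaining NAD means stronger inhibition of SARM1 NADase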)
Details: SAM-TIR HEK293T lysate NADase, at 1 µM, stronger effect = higher value

Q: Which remaining NAD does the source give for `OC[C@@H](O)[C@@H](O)[C@H](O)[C@@H](O)CO` here?
A: Its remaining NAD is 10 nM (inactive).

Q: With `COC(=O)/C=C/C(=O)OC` as the compound, how does the remaining NAD read?
A: The remaining NAD was 10 nM (inactive).

Q: For `C=CC[C@@H]1/C=C(\C)C[C@H](C)C[C@H](OC)[C@H]2O[C@@](O)(C(=O)C(=O)N3CCCC[C@H]3C(=O)O[C@H](/C(C)=C/[C@@H]3CC[C@@H](O)[C@H](OC)C3)[C@H](C)[C@@H](O)CC1=O)[C@H](C)C[C@@H]2OC`, which remaining NAD is on record?
A: Its remaining NAD is 10 nM (inactive).

Q: With `N#C[C@@H]1C[C@@H]2C[C@@H]2N1C(=O)[C@@H](N)C12CC3CC(CC(O)(C3)C1)C2` as the compound, how does the remaining NAD read?
A: The remaining NAD was 10 nM (inactive).

Q: For `Clc1ccc(CCC(Cn2ccnc2)Sc2c(Cl)cccc2Cl)cc1` (stereo not given), which remaining NAD is on record?
A: Its remaining NAD is 10 nM (inactive).

Q: For `N#CC(c1ccc(Cl)cc1)c1c(Cl)cc(-n2ncc(=O)[nH]c2=O)cc1Cl` (stereo not given), which remaining NAD is on record?
A: Its remaining NAD is 10 nM (inactive).

Q: Which remaining NAD does the source give for `COc1ccc2nc3cc(Cl)ccc3c(Nc3cc(CN4CCCC4)c(O)c(CN4CCCC4)c3)c2n1` here?
A: The remaining NAD was 10 nM (inactive).

Q: Which remaining NAD does the source give for `CC(C)(CO)[C@@H](O)C(=O)NCCC(=O)O` here?
A: Its remaining NAD is 10 nM (inactive).

Q: For `CN1C(C(=O)Nc2ccccn2)=C(O)c2sc(Cl)cc2S1(=O)=O`, which remaining NAD is on record?
A: Its remaining NAD is 10 nM (inactive).

Q: Which remaining NAD does the source give for `Cc1c(-c2cnccn2)ssc1=S` here?
A: Its remaining NAD is 10 nM (inactive).

Q: For `Nc1nc(F)nc2c1ncn2[C@@H]1O[C@H](COP(=O)(O)O)[C@@H](O)[C@@H]1O`, which remaining NAD is on record?
A: The remaining NAD was 10 nM (inactive).

Q: For `N[C@@H](CC(=O)N1CCn2c(nnc2C(F)(F)F)C1)Cc1cc(F)c(F)cc1F`, which remaining NAD is on record?
A: The remaining NAD was 10 nM (inactive).
